# Test results as given in PubChem BioAssay (EPA / NIEHS).
# The source holds several records for some structures; these can differ, active in one and inactive in another. Activity calls are given as the source filed them. Rule for the calls: active = hit-call score of the fitted dose curve at least 0.9, where 1 is the maximum; inactive = score below 0.9.
# Assay: CEETOX_H295R_DOC: CeeTox H295R High-throughput Steroidogenesis Assay for DOC (AID 2283439)
# Details: actives raise or lower the signal
# Procedure, shortened: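 H295R adrenal cells prestimulated 48 h with 10 uM forskolin, then exposed 48 h to test chemical (0.1% DMSO final). Medium 11-deoxycorticosterone extracted with MTBE, quantified by HPLC-MS/MS; bidirectional fit versus DMSO baseline; MTT viability in same wells.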
Structure (SMILES),outcome,AC50
CCOC(=O)CC(SP(=S)(OC)OC)C(=O)OCC (stereo not drawn),inactive,–
C=CCC1=C(C)C(OC(=O)C2C(C=C(C)C)C2(C)C)CC1=O (stereo not drawn),inactive,–
CC(C)Oc1cc(-n2nc(C(C)(C)C)oc2=O)c(Cl)cc1Cl,inactive,–
N#CC(CCc1ccc(Cl)cc1)(Cn1cncn1)c1ccccc1 (stereo not drawn),inactive,–
COc1nc(NC(C)C)nc(NC(C)C)n1,inactive,–
CNC(=S)S,inactive,–
CCNc1nc(Cl)nc(NCC)n1,inactive,–
CON(C)C(=O)Nc1ccc(Cl)c(Cl)c1,inactive,–
CCOc1cc(Oc2ccc(C(F)(F)F)cc2Cl)ccc1[N+](=O)[O-],inactive,–
CC1=C(C(=O)Nc2ccccc2)SCCO1,inactive,–
CC1COC(Cn2cncn2)(c2ccc(Oc3ccc(Cl)cc3)cc2Cl)O1 (stereo not drawn),–,0.334 µM (active)
CCON=C(CC)C1=C(O)CC(c2c(C)cc(C)cc2C)CC1=O (stereo not drawn),inactive,–
Cc1cc(Cl)ccc1OCC(=O)O,inactive,–
CCCCNC(=O)n1c(NC(=O)OC)nc2ccccc21,inactive,–
CCCC1COC(Cn2cncn2)(c2ccc(Cl)cc2Cl)O1 (stereo not drawn),inactive,–
CCNc1nc(Cl)nc(NC(C)C)n1,inactive,–
CCOC(=O)C(Cl)Cc1cc(-n2nc(C)n(C(F)F)c2=O)c(F)cc1Cl (stereo not drawn),–,17.2 µM (active)
C=CC1(C)OC(=O)N(c2cc(Cl)cc(Cl)c2)C1=O (stereo not drawn),–,11.3 µM (active)
Cc1c(F)c(F)c(COC(=O)C2C(/C=C(\Cl)C(F)(F)F)C2(C)C)c(F)c1F (stereo not drawn),inactive,–
COP(=S)(OC)Oc1nc(Cl)c(Cl)cc1Cl,inactive,–

# Assay: CEETOX_H295R_ESTRADIOL: CeeTox H295R High-throughput Steroidogenesis Assay for Estradiol (AID 2283440);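 note: estradiol secreted into medium quantified by LC-MS/MS after dansyl derivatisation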
# Details: actives raise or lower the signal
# Procedure, shortened: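 Estradiol secreted into the medium was measured by tandem mass spectrometry after liquid-liquid extraction and dansylation. Human H295R cells had been forskolin-primed (10 uM, 48 h) before a 48 h chemical exposure with 0.1% DMSO.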
Structure (SMILES),outcome,AC50
CC(C)Oc1cc(-n2nc(C(C)(C)C)oc2=O)c(Cl)cc1Cl,inactive,–
Oc1ccccc1-c1ccccc1,inactive,32 µM (active)
N#CC(CCc1ccc(Cl)cc1)(Cn1cncn1)c1ccccc1 (stereo not drawn),inactive,–
COc1nc(NC(C)C)nc(NC(C)C)n1,–,6.99 µM (active)
CNC(=S)S,inactive,–
CCNc1nc(Cl)nc(NCC)n1,inactive,–
CCOc1cc(Oc2ccc(C(F)(F)F)cc2Cl)ccc1[N+](=O)[O-],–,1.78 µM (active)
CC1=C(C(=O)Nc2ccccc2)SCCO1,–,21.2 µM (active)
CC1COC(Cn2cncn2)(c2ccc(Oc3ccc(Cl)cc3)cc2Cl)O1 (stereo not drawn),inactive,–
CCCCNC(=O)n1c(NC(=O)OC)nc2ccccc21,inactive,–
CCNc1nc(Cl)nc(NC(C)C)n1,inactive,–
CCOC(=O)C(Cl)Cc1cc(-n2nc(C)n(C(F)F)c2=O)c(F)cc1Cl (stereo not drawn),inactive,–
C=CC1(C)OC(=O)N(c2cc(Cl)cc(Cl)c2)C1=O (stereo not drawn),inactive,–
Cc1c(F)c(F)c(COC(=O)C2C(/C=C(\Cl)C(F)(F)F)C2(C)C)c(F)c1F (stereo not drawn),inactive,–
COP(=S)(OC)Oc1nc(Cl)c(Cl)cc1Cl,inactive,–

# Assay: CEETOX_H295R_ESTRONE: CeeTox H295R High-throughput Steroidogenesis Assay for Estrone (AID 2283441);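 note: estrone secreted into medium measured by LC-MS/MS after dansyl derivatization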;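 for AC50: human adrenal H295R cells prestimulated with forskolin for two days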
# Details: actives raise or lower the signal
# Procedure, shortened: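 H295R cells; 48 h forskolin (10 uM) prestimulation; 48 h compound exposure, 0.1% DMSO final. Medium estrone: MTBE extraction, dansyl derivatization, HPLC-MS/MS. Bidirectional fit vs DMSO.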
Structure (SMILES),outcome,AC50
CC(C)Oc1cc(-n2nc(C(C)(C)C)oc2=O)c(Cl)cc1Cl,inactive,–
Oc1ccccc1-c1ccccc1,inactive,50 µM (active)
N#CC(CCc1ccc(Cl)cc1)(Cn1cncn1)c1ccccc1 (stereo not drawn),inactive,–
COc1nc(NC(C)C)nc(NC(C)C)n1,–,3.8 µM (active)
CNC(=S)S,inactive,–
CCNc1nc(Cl)nc(NCC)n1,–,8.07 µM (active)
CCOc1cc(Oc2ccc(C(F)(F)F)cc2Cl)ccc1[N+](=O)[O-],–,3.32 µM (active)
CC1=C(C(=O)Nc2ccccc2)SCCO1,inactive,–
CC1COC(Cn2cncn2)(c2ccc(Oc3ccc(Cl)cc3)cc2Cl)O1 (stereo not drawn),inactive,–
CCCCNC(=O)n1c(NC(=O)OC)nc2ccccc21,inactive,–
CCNc1nc(Cl)nc(NC(C)C)n1,–,1.35 µM (active)
CCOC(=O)C(Cl)Cc1cc(-n2nc(C)n(C(F)F)c2=O)c(F)cc1Cl (stereo not drawn),inactive,–
C=CC1(C)OC(=O)N(c2cc(Cl)cc(Cl)c2)C1=O (stereo not drawn),inactive,–
Cc1c(F)c(F)c(COC(=O)C2C(/C=C(\Cl)C(F)(F)F)C2(C)C)c(F)c1F (stereo not drawn),inactive,–
COP(=S)(OC)Oc1nc(Cl)c(Cl)cc1Cl,inactive,–

# Assay: CEETOX_H295R_PROG: CeeTox H295R High-throughput Steroidogenesis Assay for Progesterone (PROG) (AID 2283442);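 for AC50: human H295R adrenal cells primed with 10 µM forskolin before dosing; progesterone secreted into medium by H295R cells measured by HPLC-MS/MS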
# Details: actives raise or lower the signal
# Procedure, shortened: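 Steps: seed H295R cells and let them adhere overnight; prime 48 h with 10 uM forskolin; dose with compound in DMSO at 0.1% final for 48 h; extract medium steroids with MTBE; measure progesterone by LC-MS/MS. MTT viability was run in the same wells.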
Structure (SMILES),AC50,outcome
CCOC(=O)CC(SP(=S)(OC)OC)C(=O)OCC (stereo not drawn),21 µM (active),–
C=CCC1=C(C)C(OC(=O)C2C(C=C(C)C)C2(C)C)CC1=O (stereo not drawn),–,inactive
CC(C)Oc1cc(-n2nc(C(C)(C)C)oc2=O)c(Cl)cc1Cl,–,inactive
Oc1ccccc1-c1ccccc1,50 µM (active),inactive
N#CC(CCc1ccc(Cl)cc1)(Cn1cncn1)c1ccccc1 (stereo not drawn),0.627 µM (active),–
COc1nc(NC(C)C)nc(NC(C)C)n1,–,inactive
CNC(=S)S,–,inactive
CCNc1nc(Cl)nc(NCC)n1,–,inactive
CON(C)C(=O)Nc1ccc(Cl)c(Cl)c1,–,inactive
CCOc1cc(Oc2ccc(C(F)(F)F)cc2Cl)ccc1[N+](=O)[O-],–,inactive
CC1=C(C(=O)Nc2ccccc2)SCCO1,–,inactive
CC1COC(Cn2cncn2)(c2ccc(Oc3ccc(Cl)cc3)cc2Cl)O1 (stereo not drawn),–,inactive
CCON=C(CC)C1=C(O)CC(c2c(C)cc(C)cc2C)CC1=O (stereo not drawn),–,inactive
Cc1cc(Cl)ccc1OCC(=O)O,–,inactive
CCCCNC(=O)n1c(NC(=O)OC)nc2ccccc21,–,inactive
CCCC1COC(Cn2cncn2)(c2ccc(Cl)cc2Cl)O1 (stereo not drawn),–,inactive
CCNc1nc(Cl)nc(NC(C)C)n1,–,inactive
CCOC(=O)C(Cl)Cc1cc(-n2nc(C)n(C(F)F)c2=O)c(F)cc1Cl (stereo not drawn),–,inactive
C=CC1(C)OC(=O)N(c2cc(Cl)cc(Cl)c2)C1=O (stereo not drawn),17.5 µM (active),–
Cc1c(F)c(F)c(COC(=O)C2C(/C=C(\Cl)C(F)(F)F)C2(C)C)c(F)c1F (stereo not drawn),–,inactive
